# Columns and labels:
# [1] = biological target: Tyrosine-protein kinase SYK (Homo sapiens) (UniProt P43405); details: at 10 µM
# [2] = biological target: T1, Mitogen-activated protein kinase kinase kinase 7 (Homo sapiens) (UniProt O43318); details: at 1 µM
# T1 sequence (whole entry): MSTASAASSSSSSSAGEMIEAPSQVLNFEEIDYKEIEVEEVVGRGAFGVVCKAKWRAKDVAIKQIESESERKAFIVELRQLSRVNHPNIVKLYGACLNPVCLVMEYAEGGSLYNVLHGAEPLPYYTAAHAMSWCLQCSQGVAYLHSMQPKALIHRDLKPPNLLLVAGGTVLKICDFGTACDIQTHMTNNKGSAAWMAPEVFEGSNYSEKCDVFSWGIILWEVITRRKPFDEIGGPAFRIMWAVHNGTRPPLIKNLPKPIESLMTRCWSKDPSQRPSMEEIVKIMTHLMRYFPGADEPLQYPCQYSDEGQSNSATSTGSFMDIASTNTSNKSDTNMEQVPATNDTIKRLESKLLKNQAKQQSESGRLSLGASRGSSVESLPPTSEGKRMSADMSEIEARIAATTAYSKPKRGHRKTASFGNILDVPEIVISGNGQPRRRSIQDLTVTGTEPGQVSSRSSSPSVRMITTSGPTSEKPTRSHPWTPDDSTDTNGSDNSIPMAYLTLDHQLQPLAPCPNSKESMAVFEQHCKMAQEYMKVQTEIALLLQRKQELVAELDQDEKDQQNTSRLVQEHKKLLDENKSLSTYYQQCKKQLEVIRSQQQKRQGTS
# [3] = biological target: T1, Mitogen-activated protein kinase kinase kinase 7 (Homo sapiens); details: at 10 µM
# [4] = biological target: T2, Serine/threonine-protein kinase TAO1 (Homo sapiens) (UniProt Q7L7X3); details: at 1 µM
# T2 sequence (whole entry): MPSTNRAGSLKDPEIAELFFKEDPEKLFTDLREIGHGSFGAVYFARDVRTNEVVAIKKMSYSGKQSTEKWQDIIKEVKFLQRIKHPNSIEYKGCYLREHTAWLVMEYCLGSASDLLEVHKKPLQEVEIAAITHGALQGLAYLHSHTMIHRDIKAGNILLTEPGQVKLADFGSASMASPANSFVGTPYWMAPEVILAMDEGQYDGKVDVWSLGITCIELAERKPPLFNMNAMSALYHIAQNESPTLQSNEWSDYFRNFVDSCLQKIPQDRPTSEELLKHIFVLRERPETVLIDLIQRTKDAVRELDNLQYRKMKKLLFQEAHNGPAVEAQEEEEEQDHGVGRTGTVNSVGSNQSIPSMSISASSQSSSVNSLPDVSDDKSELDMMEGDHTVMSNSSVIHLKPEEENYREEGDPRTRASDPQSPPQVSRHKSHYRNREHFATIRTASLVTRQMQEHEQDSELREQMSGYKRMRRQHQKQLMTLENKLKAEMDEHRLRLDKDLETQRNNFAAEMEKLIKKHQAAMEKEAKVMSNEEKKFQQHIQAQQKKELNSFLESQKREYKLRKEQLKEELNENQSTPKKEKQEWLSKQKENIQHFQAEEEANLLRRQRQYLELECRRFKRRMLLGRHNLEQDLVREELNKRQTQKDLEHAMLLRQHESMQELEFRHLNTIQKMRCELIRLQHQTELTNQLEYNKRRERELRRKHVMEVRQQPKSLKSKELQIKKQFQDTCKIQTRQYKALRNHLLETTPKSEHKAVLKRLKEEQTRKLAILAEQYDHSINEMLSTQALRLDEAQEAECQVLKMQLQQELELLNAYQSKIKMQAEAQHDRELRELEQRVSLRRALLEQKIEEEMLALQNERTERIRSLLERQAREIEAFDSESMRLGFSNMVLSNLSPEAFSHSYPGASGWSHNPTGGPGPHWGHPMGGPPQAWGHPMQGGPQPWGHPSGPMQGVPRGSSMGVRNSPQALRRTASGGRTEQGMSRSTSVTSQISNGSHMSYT
# [5] = biological target: T2, Serine/threonine-protein kinase TAO1 (Homo sapiens); details: at 10 µM
# [6] = biological target: T3, Serine/threonine-protein kinase TAO3 (Homo sapiens) (UniProt Q9H2K8); details: at 1 µM
# T3 sequence (whole entry): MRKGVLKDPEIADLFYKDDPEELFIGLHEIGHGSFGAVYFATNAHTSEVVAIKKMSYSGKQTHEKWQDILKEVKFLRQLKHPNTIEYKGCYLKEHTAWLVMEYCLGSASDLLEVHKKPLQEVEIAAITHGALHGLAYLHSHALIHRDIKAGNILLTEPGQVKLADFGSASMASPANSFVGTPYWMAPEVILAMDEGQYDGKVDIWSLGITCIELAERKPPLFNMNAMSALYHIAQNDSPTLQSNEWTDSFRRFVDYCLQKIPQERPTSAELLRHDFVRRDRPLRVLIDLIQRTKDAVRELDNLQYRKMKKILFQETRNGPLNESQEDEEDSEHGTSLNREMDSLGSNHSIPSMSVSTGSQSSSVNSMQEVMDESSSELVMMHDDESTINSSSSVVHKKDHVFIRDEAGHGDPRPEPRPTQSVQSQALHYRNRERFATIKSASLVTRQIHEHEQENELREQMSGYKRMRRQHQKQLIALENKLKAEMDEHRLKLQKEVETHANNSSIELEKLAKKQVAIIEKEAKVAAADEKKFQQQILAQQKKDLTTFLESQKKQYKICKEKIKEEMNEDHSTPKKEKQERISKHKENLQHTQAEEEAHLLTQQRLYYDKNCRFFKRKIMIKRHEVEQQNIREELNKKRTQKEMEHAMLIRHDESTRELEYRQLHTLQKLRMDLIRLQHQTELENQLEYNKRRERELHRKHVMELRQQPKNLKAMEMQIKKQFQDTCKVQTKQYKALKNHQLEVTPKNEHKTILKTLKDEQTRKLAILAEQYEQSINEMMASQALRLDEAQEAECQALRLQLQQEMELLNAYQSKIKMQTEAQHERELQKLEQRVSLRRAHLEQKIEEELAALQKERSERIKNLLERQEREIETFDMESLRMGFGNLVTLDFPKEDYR
# [7] = biological target: T3, Serine/threonine-protein kinase TAO3 (Homo sapiens); details: at 10 µM
# [8] = biological target: T4, TGF-beta receptor type-1 (Homo sapiens) (UniProt P36897); details: at 1 µM
# T4 sequence (whole entry): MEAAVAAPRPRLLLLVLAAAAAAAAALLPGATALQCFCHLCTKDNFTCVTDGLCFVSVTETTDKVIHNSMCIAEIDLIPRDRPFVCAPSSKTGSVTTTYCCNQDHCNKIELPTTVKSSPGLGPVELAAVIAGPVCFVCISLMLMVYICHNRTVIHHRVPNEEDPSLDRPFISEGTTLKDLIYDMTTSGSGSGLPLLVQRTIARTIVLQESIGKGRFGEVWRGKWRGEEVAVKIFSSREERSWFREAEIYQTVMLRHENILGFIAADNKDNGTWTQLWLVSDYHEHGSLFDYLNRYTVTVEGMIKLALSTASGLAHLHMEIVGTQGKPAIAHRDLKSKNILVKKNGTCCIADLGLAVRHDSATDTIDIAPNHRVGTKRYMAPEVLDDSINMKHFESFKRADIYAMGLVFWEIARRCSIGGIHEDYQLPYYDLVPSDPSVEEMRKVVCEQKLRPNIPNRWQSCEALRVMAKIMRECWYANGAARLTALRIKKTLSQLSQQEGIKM
# [9] = biological target: Insulin-like growth factor 1 receptor (Homo sapiens) (UniProt P08069); details: at 1 µM
# [10] = biological target: Insulin-like growth factor 1 receptor (Homo sapiens) (UniProt P08069); details: at 10 µM
# [11] = biological target: T5, Inhibitor of nuclear factor kappa-B kinase subunit alpha (Homo sapiens) (UniProt O15111); details: at 10 µM
# T5 sequence (whole entry): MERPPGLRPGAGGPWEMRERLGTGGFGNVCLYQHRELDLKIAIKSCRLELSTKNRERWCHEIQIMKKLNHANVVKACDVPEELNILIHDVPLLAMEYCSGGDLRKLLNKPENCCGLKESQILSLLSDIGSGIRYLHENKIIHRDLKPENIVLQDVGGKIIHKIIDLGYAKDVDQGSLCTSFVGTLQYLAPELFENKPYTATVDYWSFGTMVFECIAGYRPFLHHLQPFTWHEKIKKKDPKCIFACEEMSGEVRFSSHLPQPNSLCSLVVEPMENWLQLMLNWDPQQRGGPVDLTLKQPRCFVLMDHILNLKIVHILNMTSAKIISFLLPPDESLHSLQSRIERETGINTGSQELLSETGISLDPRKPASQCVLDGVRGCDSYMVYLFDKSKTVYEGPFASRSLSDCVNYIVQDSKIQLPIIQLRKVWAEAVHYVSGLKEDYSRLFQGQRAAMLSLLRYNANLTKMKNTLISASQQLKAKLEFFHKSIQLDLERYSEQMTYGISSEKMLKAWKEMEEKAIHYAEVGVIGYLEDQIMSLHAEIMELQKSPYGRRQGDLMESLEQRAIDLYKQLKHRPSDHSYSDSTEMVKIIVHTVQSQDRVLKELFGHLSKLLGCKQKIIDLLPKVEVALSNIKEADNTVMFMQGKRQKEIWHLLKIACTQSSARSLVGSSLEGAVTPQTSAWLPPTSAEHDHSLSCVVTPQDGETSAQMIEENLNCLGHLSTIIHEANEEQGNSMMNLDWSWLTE
# [12] = biological target: T6, Inhibitor of nuclear factor kappa-B kinase subunit beta (Homo sapiens) (UniProt O14920); details: at 1 µM
# T6 sequence (whole entry): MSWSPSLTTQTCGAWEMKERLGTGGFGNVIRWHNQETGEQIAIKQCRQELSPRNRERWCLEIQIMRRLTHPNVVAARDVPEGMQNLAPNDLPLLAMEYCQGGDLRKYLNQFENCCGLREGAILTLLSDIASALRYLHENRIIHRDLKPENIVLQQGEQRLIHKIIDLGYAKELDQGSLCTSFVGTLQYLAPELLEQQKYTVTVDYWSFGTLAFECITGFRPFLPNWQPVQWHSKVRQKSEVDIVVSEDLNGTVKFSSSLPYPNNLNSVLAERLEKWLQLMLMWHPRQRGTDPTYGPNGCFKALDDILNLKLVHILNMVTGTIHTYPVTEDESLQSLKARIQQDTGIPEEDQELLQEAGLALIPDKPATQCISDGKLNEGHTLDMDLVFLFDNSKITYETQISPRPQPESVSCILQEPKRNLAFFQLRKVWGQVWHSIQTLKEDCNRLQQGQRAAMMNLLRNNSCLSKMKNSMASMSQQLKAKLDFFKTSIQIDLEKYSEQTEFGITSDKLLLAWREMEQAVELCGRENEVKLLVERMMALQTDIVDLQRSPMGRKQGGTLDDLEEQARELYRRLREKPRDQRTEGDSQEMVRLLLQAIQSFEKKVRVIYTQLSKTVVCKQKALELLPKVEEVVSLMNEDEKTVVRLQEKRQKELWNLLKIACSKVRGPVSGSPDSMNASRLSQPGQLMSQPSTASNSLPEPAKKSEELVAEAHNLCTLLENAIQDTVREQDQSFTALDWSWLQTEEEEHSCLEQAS
# [13] = biological target: T6, Inhibitor of nuclear factor kappa-B kinase subunit beta (Homo sapiens); details: at 10 µM
# Chain of Insulin-like growth factor 1 receptor (Homo sapiens) (P08069 31-736 limits assumed): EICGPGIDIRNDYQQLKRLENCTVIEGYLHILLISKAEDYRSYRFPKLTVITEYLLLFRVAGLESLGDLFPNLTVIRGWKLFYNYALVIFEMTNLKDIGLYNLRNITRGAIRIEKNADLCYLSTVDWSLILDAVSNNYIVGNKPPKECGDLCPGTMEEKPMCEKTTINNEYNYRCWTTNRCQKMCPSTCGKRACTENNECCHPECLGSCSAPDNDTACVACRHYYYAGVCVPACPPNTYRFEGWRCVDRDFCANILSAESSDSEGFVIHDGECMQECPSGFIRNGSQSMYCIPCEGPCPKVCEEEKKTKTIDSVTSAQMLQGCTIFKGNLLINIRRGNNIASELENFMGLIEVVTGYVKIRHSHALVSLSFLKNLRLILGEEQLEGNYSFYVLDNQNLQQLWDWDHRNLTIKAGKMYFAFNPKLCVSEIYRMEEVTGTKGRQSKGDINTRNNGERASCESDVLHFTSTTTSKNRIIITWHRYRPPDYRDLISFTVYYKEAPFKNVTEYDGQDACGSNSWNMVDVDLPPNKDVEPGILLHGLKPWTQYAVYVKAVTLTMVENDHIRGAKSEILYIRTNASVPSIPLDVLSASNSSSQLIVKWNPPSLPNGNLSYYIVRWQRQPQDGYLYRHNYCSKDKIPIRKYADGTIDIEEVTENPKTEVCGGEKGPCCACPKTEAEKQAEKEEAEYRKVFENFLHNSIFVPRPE
# Chain of Insulin-like growth factor 1 receptor (Homo sapiens) (P08069 741-1367 limits assumed): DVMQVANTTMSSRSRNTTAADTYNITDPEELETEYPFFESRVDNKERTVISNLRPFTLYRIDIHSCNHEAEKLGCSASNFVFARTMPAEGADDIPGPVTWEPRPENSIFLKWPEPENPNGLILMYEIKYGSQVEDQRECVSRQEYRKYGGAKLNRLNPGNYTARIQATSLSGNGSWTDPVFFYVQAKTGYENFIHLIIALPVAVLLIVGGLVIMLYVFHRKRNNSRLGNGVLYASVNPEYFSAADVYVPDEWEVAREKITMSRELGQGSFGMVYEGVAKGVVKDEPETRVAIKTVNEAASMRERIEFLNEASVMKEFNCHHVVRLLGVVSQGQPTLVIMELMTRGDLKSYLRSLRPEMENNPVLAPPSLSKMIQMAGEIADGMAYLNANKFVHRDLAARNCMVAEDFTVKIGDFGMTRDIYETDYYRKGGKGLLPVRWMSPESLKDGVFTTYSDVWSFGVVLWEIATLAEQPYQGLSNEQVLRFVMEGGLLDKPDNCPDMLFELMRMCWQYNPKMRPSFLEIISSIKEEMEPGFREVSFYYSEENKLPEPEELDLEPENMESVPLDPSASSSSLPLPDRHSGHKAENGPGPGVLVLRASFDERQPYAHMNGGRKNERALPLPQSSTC
smiles,measurement,setting,value
Nc1ncnc2c1cnn2-c1ccccc1,residual activity,[1],92%
same,residual activity,[2],89%
same,residual activity,[3],88%
same,residual activity,[4],94%
same,residual activity,[5],80%
same,residual activity,[6],100%
same,residual activity,[7],87%
same,residual activity,[8],92%
same,residual activity,[9],88%
same,residual activity,[10],76%
same,residual activity,[11],85%
same,residual activity,[12],97%
same,residual activity,[13],86%

# Source: ChEMBL document CHEMBL2218924, “A broad activity screen in support of a chemogenomic map for kinase signalling research and drug discovery” (Biochem J, 2013)
